# In the library only some 6.9% were active in any assay of this set; here they are far more common.
# MCF10A rerep: A quantitative high throughput screen for small molecules that induce DNA re-replication in MCF 10a normal breast cells. MCF 10A DNA re-replication, Hoechst nuclear intensity, 48 h. Potency, µM (doses to about 46.1 µM), for inactives: at the highest dose activity, positive = re-replication, most hits filed as activators. 350,000 compounds, 2.9% hits; note: potency is the fitted concentration of half-maximal effect; % of control where 0% means no effect; nearly all actives have a fitted effect of over 50% in size
# Vif-APOBEC3G blk: qHTS for Inhibitors of Vif-A3G Interactions: qHTS; DNA dC->dU-editing enzyme APOBEC-3G (Homo sapiens), Q9HC16; HeLa A3G-eYFP + Vif (tagged APOBEC3G with the HIV-1 protein that degrades it), YFP fluorescence, overnight; Potency, µM (titrated, usually from 46.1 µM), for the others: at the top dose activity, negative = active, hits mostly inhibitors; 410,000 compounds, 0.076% hits; AID 602310, 2012; note: potency is the fitted concentration of half-maximal effect; % is set by controls: 0 for no effect and ±100 for the full control effect; nearly all actives have a fitted effect of over 60% in size
# Target sequence (Q9HC16 whole entry, looked up): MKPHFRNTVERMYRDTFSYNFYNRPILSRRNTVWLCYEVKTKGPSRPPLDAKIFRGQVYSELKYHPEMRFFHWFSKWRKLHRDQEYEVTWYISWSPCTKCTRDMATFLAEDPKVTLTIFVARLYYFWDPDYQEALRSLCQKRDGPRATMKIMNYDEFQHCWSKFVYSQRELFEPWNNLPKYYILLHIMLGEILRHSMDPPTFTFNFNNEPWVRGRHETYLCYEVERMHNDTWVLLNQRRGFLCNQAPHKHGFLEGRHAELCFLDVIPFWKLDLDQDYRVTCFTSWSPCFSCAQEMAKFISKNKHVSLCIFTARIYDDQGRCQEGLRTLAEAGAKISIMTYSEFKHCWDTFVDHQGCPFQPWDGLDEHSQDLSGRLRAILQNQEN
#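 Read-out is eYFP fluorescence (Ex 488/Em 500-530) from Vif-expressing HeLa A3G-eYFP cells; more signal means A3G escaped Vif-mediated degradation. Cells plated overnight, compound pinned in, incubated overnight at 37 deg C.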
# Vif-A3F inh: qHTS for Inhibitors of Vif-A3F Interactions: qHTS; HeLa A3F-eYFP + Vif (tagged APOBEC3F with the HIV-1 protein that degrades it), YFP fluorescence increase; Potency, µM (titrated, usually from 46.1 µM), for the others: at the top dose activity, negative = active; 390,000 compounds, 0.2% hits; AID 602313, 2012; note: potency is the fitted concentration of half-maximal effect; % of control where 0% means no effect; nearly all actives have a fitted effect of over 65% in size
#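 Fluorescence increase (Ex 488/Em 500-530) after overnight compound treatment at 37 deg C flags inhibition of Vif-driven A3F-eYFP loss in stable HeLa A3F-eYFP/Vif cells seeded overnight beforehand.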
# SW480 rereplic: A quantitative high throughput screen for small molecules that induce DNA re-replication in SW480 colon adenocarcinoma cells; SW480 DNA re-replication, Hoechst DNA content imaging, 48 h; Potency, µM (highest dose often 46.1 µM), for the others: top-dose re-replication activation, most hits filed as activators; 340,000 compounds, 1.8% hits; note: potency is the fitted concentration of half-maximal effect; % of control where 0% means no effect; nearly all actives have a fitted effect of over 55% in size
#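 Cells (250 per well) received 23 nL compound or DMSO by pin tool and were kept 48 hr at 37 C, 5% CO2. Nuclei were then stained with Hoechst for 40 min and scanned for DNA content.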
# IL1B secr inh: qHTS for Inhibitors of Inflammasome Signaling: IL-1-beta AlphaLISA Primary Screen; THP-1 LPS/ATP IL-1B secretion, AlphaLISA, 16 h; hits give low values; activity change, % at 57.5 µM; 360,000 compounds, 4.7% hits; in the data active = activity change below about -50%; inconclusive = mostly about -30% to -49%; note: % is set by controls: 0 for no effect and ±100 for the full control effect
#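 THP-1 cells pretreated 1 hr with compounds (up to 57.5 uM final), then stimulated with LPS (250 ng/mL final) plus ATP (1.25 mM final); secreted IL-1B measured by AlphaLISA after 16 hr, decreased signal indicating inhibition.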
# Giardia kill: Small Molecules that selectively kill Giardia lamblia: qHTS | Giardia lamblia trophozoite viability | activity change, % at 7.66 µM, hits read low | 340,000 compounds, 0.15% hits | AID 540267, 2011; in the data active = activity change below about -80%; inconclusive = between about -30% and that limit;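 note: parasites exposed to compound for two days anaerobically before the ATP read; % is set by controls: 0 for no effect and ±100 for the full control effect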
#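 Each well holds 100 Giardia trophozoites and compound. After two days (48 hrs) at 37 deg C in anaerobic conditions, ATP is quantified by luminescence.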
# Active calls of the source: *; i = inactive; ? = inconclusive; / = no result given; [ ] = another dose, or the depositor's remark. Unless noted, calls come from the whole dose curve; as a rule, active = well fitted curve in the direction sought with a large enough effect; inconclusive = small, poorly fitted or top-dose-only effect, or another doubt; inactive = no such curve, though single readings can be large; an effect the other way counts as inactive or inconclusive.
SMILES,MCF10A rerep,Vif-APOBEC3G blk,Vif-A3F inh,SW480 rereplic,IL1B secr inh,Giardia kill
Cc1ccc2c(=O)cc(C(=O)Nc3ccc(S(=O)(=O)N4CCC(C)CC4)cc3)oc2c1C,/,1%,3%,/,/,/
Cc1ccc2c(C)nc(Nc3nc(CSc4nc5ccccc5[nH]4)cc(=O)[nH]3)nc2c1,-1%,-1%,1%,15%,-86*,6
CCCCCc1c(-c2ccc(F)cc2)ncn1CCc1ccccc1OC,/,/,/,/,-51*,/
COc1ccc(-c2cc(C(=O)NC3=NCCS3)c3ccccc3n2)cc1OC,?,-8%,13%,6%,-61*,17
CCCN(CCC)CCCNC(=O)c1cc2c(=O)oc3ccc(C)cc3c2s1,/,1%,?,/,/,/
O=C(c1ccc2c(c1)N(Cc1cccc(Cl)c1)C(=O)c1ccccc1S2=O)N1CCN(c2cccc(C(F)(F)F)c2)CC1 (centres undefined),/,-6%,-4%,/,/,/
O=[N+]([O-])c1cc(CN2CCCC2)ccc1Sc1ccc(Cl)cc1,10µM*,5%,3%,6%,-12,13
CC[n+]1c(/C=C2\C=C(C)CC(C)C2)sc2ccccc21 (centres undefined),23µM*,-15%,/,2%,-29,17
CCOc1ccc(OCC)c(NC(=O)CSc2nc3c(c(=O)n(C)c(=O)n3C)n2CC)c1,-11%,-1%,5%,-5%,1,8
Nc1ccc2nc(-c3ccccc3)c(-c3ccccc3)nc2c1,21µM*,?,?,23µM*,31,4
CCn1ncc(Br)c1C(=O)Nc1ccc(F)cc1F,16µM*,1%,-6%,21µM*,1,13
CCCNC(=O)Cn1nc(-c2ccc(OC)cc2)c2cnc3ccc(F)cc3c21,/,-3%,3%,/,/,/
OC(CN1CCN(c2ccccc2Cl)CC1)c1ccccc1 (centres undefined),?,-13%,-3%,23µM*,8,-3
N#Cc1c(N2CCCC(O)C2)nc(N)c2c(N)nc3c(c12)CC(=O)N3C12CC3CC(CC(C3)C1)C2 (centres undefined),?,1%,-7%,4.6µM*,9,-1
COC(=O)c1cc(=O)n(Cc2ccc(F)cc2)c(=Nc2ccccc2)s1,?,-28%,-14%,-8%,?,-8
Cc1onc(-c2ccccc2)c1-c1ccnn1C(=O)NC(C)C,-1%,1%,-1%,-18%,-60*,-27
CC(NC(=O)CNC(=O)c1sc2ccccc2c1Cl)c1cccnc1 (centres undefined),-10%,2%,6%,-11%,-51*,-8
COc1cc2c(cc1OC)CN(c1ncccc1[N+](=O)[O-])CC2,3%,-6%,4%,0%,?,-1
Cc1cccnc1NC(=O)Nc1ccccc1,-2%,3%,7%,-6%,0,-9
COc1ccc(OC)c(Nc2ccc(Nc3cc(OC)ccc3OC)nn2)c1,0%,1%,-6%,0%,-101*,-13
CC[C@@H]1C(c2cccc(C)c2)=NN(c2ccccc2)[C@H]1C(=O)N1CCOC1=O,?,0%,-1%,-6%[9.22 µM],0,5
CCN1C=C(Cc2ccc(F)cc2)C2=C(C1)C(c1ccc(F)cc1)C(C#N)=C(N)O2 (centres undefined),?,?,-3%,?,-103*,2
COC(=O)C1=C(C(=O)OC)SC(=C2C(=S)C(C)(C)N(C(=O)C3CC3)c3ccccc32)S1,1%,1%,-9%,-8%,-50*,-17
O=C(NCCc1ccc(Cl)cc1)c1nnc(Cc2ccc(F)cc2)o1,/,-3%,3%,/,/,/
Clc1ccc(/C=C/c2nc3ccccc3[nH]2)cc1,?,-14%,-8%,-4%,-13,?
SMILES,MCF10A rerep,Vif-APOBEC3G blk,Vif-A3F inh,SW480 rereplic,IL1B secr inh,Giardia kill
O=S(=O)(Nc1cccc(-c2ccc(N3CCCC3)nn2)c1)c1ccccc1C(F)(F)F,/,-9%,0%,/,/,/
Cn1c(=O)n(-c2ccc3c(c2)OCO3)c2nc(-c3ccccc3)nc(C(N)=O)c21,/,3%,-2%,/,/,/
CCN1CCN(C(c2ccccc2Cl)c2sc3nc(-c4ccco4)nn3c2O)CC1 (centres undefined),/,-4%,-4%,/,/,/
O=C(NNC(=O)c1cc(Br)ccc1Cl)c1csc(N2CCOCC2)n1,-9%,-1%,1%,-12%,i,8
CCC(=O)Nc1ccccc1-c1nc2ccccc2n(CC(=O)c2ccc(Cl)cc2)c1=O,/,5%,-2%,/,/,/
CC1=C(C(=O)OCc2ccc3nsnc3c2)N2C(=O)[C@@H](NC(=O)OCc3ccc4nsnc4c3)[C@H]2SC1,/,0%,/,/,/,/
CCCC(=O)NC(c1ccc(OC)cc1)c1ccc2cccnc2c1O (centres undefined),?,-15%,11µM*,-6%,106,4
COc1cc(-c2cc3n(C)c(C)c(CCC(=O)NC4CCCCC4)c(=O)n3n2)cc(OC)c1OC,/,-1%,-6%,/,/,/
CN1CCCN(C(=O)c2ccc(Cl)c(S(=O)(=O)N(C)c3ccccc3)c2)CC1,21µM*,0%,0%,13%,-6,-4
Cc1ccc(-c2csc(NC(=O)Cn3cnc4c3c(=O)n(C)c(=O)n4C)n2)cc1C,21µM*,1%,-27%,11%,27,-7
Cc1cc(/C=C\c2ccc3cc(N(C)C)ccc3[n+]2C)c(C)n1-c1ccccc1,-3%,7.1µM*,3.2µM*,-8%,-113*,-1
CCCCCN(C(=O)CCC(=O)OCc1ccc(C(C)C)cc1)c1c(N)n(CCCC)c(=O)[nH]c1=O,23µM*,-21%,-7%,22%,-15,6
Cc1cccc(C(=O)NNC(=S)NC(=O)c2cccs2)c1,?,-13%,1%,22%,-100*,-2
CCn1c(CCCOc2ccc(Cl)cc2Cl)nnc1SCC(=O)Nc1cc(F)ccc1C,?,0%,-12%,13%,-59*,6
CCOC(=O)c1[nH]c(C)c(C(=O)Nc2ccc(Cl)cc2)c1C,-2%,-1%,-8%,1%,14,-5
